Laboratory results published in the supplement of paper PMC10105736.
A number with no mark means an inactive call.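 The calls were made as follows: active = MAPPIT score above the 99th percentile of random reference set scores in the same batch; inactive = at or below it.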

Columns and labels:
Test in all cases: MAPPIT interaction score (arbitrary units); higher = stronger binary interaction signal, active = hit call of the paper
[1] = biological target: CG11555; conditions: MAPPIT configuration: N-N; pair source set: Curagen_high_conf
[2] = biological target: CG5708; conditions: MAPPIT configuration: N-C; pair source set: screen_4
[3] = biological target: CG11149; conditions: pair source set: RRS
[4] = biological target: CG14323; conditions: MAPPIT configuration: N-N; pair source set: RRS
[5] = biological target: CG34268; conditions: MAPPIT configuration: N-N; pair source set: RRS
[6] = biological target: CG10918; conditions: MAPPIT configuration: N-N; pair source set: Finley_Y2H
[7] = biological target: CG11723; conditions: MAPPIT configuration: N-N; pair source set: screen_2
[8] = biological target: CG31624; conditions: MAPPIT configuration: N-N; pair source set: screen_2
[9] = biological target: CG10510; conditions: MAPPIT configuration: N-N; pair source set: Finley_Y2H
[10] = biological target: CG31111; conditions: MAPPIT configuration: N-N; pair source set: DPIM
[11] = biological target: CkIIbeta
[12] = biological target: Pkc98E; conditions: MAPPIT configuration: N-N; pair source set: Finley_Y2H
[13] = biological target: CG11275; conditions: MAPPIT configuration: N-N; pair source set: Curagen_high_conf
[14] = biological target: CG10616; conditions: MAPPIT configuration: N-N; pair source set: Finley_Y2H
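Also: HEK293T cells with Epo stimulation, STAT-responsive firefly luciferase reporter, fold induction versus unstimulated cells divided by the larger fold induction of two negative controls lacking either bait or prey.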

B1: PolE2 (protein)
chain: MDVDLLPLRKRITNTFKLCGFLIRSENSSYLAEQLLPFDAAERDKWLTVITENLQSQKLLTPHVERAALEKAINELNRVGLDEGETVFALIDAFTVPRFRYNQRIKKFELDTQPRQLLTAPRMKSDYMQQRYAMLLQKTLRHDLFAPAVIQDGVGAEAQAKKFKLQFAENLLATSAMKEAVVLGLLTQLKEGKFYVEDPTGCVQLDLTGARFHAGFFCEGCFVLAEGNYNNGVLKVDGLGFPPAEPANSSRAFFGTANTWGGESAKLLKYSAGLQELERTNTETTIVFLSDVRLDLPVVMEKLRQLFVGYDSCPPQAIVLMGPFTASTRNHHELRHHLDALGGLAAGCEQLKKQTDLILVPSSEDPTAPNILPRAPIPECLAAGLLKAWPRTQLATNPCRLQYCTQQIVVCRLDLMAKFCRNTLHFPEDTSQIEQHFARTIVCQGHLVPIHPIAMPVHWDYDPALWLYPLPDLIVMGDSCQSFSSSQHGCTVLNTGSFVKSKFAFKVYIPATRTIEDSEIPDELE
MAPPIT interaction score [1]: 0.14
MAPPIT interaction score [2]: 1.19

B2: wuho (protein)
chain: MCTTISFAEPEIVLGHGRRVLFVNPDDLQIFKEIELPPDLGLKGHTSQSQESCTAAAAASTATAASGQAPGGKEQQLANQPEEGGTSASASGLGCATSTSVQNVAYSPDGQLLAVTTSGKQKALLLYRSRPENARLLSARPLARASSALRFCSDSSSILVTDKTGDCYQYDCVEVEAPPRLLLGHLSVVYDILWSEDQQHIITCDRDDKIRVTNYPATFDIHSYCLGHREFVSGLALLTEQHIASASGDKTLRVWNYIQGKELLQHELPAPAVRLLVRQLEPEKVFQAAVLFYEHVDALGLYRLERSSDDTWSVTATQLVCAEAGSWSISNFTLTSDRIYITGAENERLSLRVYDIATGQPASSGVPEGWLKMVLDGLGANEEGAPPFIPEDLSVWFKKRFDNVSDYLERKKRRIEEQQQQKCG
MAPPIT interaction score ([3]; MAPPIT configuration: N-C): 0.206
MAPPIT interaction score ([3]; MAPPIT configuration: N-N): -0.175
MAPPIT interaction score [4]: 0.00913
MAPPIT interaction score [5]: 0.0545

B3: Fer2LCH (protein)
chain: MKFFVALALFACLGSLALAKDDEYCQNTVITACSTSAFSANSICNARFAGIDHIEPEIQSYINANLAKSYDYLLLATHFNSYQKNRPGFQKLYQGLSDRSFEDSIALIKQVTRRGGIVDFNTRHESSGSVSTKRGTLEVDELHSLALALDTEKQLATGATHVHSRATHATDAERDPELAHYFEENFLGKQAESVRKLSGYANDLAKLMKVPDPSLSVYLFDEYLQKQ
MAPPIT interaction score [6]: 0.0432

B4: su(sable) (protein)
chain: MSVALADEPLIDLEEDLEDGEIDDDEEDEQQSSKIQVQKKTFVGDDDVQFVGVEAKNQNDDEDVVYVGPSTDAVCLQNSNSTKSKKPRPLEDDHASSIELAIANALKKKGIEPPMPRMRSSNQDTSDQSLEGSGEGLATANPLLQSTRSSRRRKRKKEREREQKKDKEQQNRSRRDENDVSVVPGGVEDMDEYEMMNVRGGSPPPGGAAPPLSSCGQRFSGADWDMDDGSAATGAAGLGAGGGGGYNSHSSYDSYSDEETNGPGLMNQRRRTRRDNEKEHQRGVNNRKRRDRDRLEGGLAGSGSKRNRRDSGEGGGGGQEKMGGSNRVEPRKLELCKFYLMDCCAKRDKCSYMHKEFPCKYYYLGMDCYAGDDCLFYHGEPLSEQLRNVLLKHMETAPKEILGDFKRISRDIAIVQMTRRHEQLCDQLNRENTWNSIGCGLMGKRQDHQMQQQQQQLQHQQLQQQQEQQQTQQQAAADGGGCIPSLLDMVINPPLSENKRKSRWTEKMGAKAAAGAAGSSERDSTSPDAKPLPPHLDLANLSHVLSAENMAKLNKLGITNLEQMLQVPFGQLTEAGLTLVEIGEIQRKAEDAKPQTQAELESSTPPSKRETEANNSNSKSNGLIMVDYTQYLKDAHVSFSGNDPLDDDRDDDEQLIIDDGNDSTAEEDQQPKKAKAPPAATHESSTEEAPLPSVFDLPSFMNNMLGQGSSARQLLPASATSPNQENAHLPGGDQSTHKSAPIGGGTSTNVLGRILFGDKQSDPEARAAFYRDIIRNPFKAHSGDGDVDSSNENSNSNSHSLTPTPTPEPGSQSPKPEDHDQDMPELPVIAPALPPTTPSLYVRRSMYDFDPVKEQEHGRQELLTEEKEQYQRDTDMRLPFEPMKHYMPATEIDAAIFSHTPIRWQLHEVTIEESSYAQIRASALHKEQRELRDPRMRRILGLPETPDNSGPLGSVPIMGPSSFSVDNIARCATTIASPDLETAVRDSTPSSPPPSVVNLPSMSVPPPSMRVPPPNIQVEKPTVRTDPRRDPRRAVLQAPTKGASTANTTAPNASGGSKQISEIRSLLQVSNWYNNLGTNNKIMVNQQLALVFTELKKFHQLPNDAPKIFDVSFIVNNTTLQQIFAKLFIFVDDNGEVVQIPEEPNGNGAALGGGGDSGGGVGGGGGGGGVVLPNLSQPPPNLSQMLRLPPPNIRMLRMSGMMMQMGNVGPPFNQPPPRGGLMGMPPNGNGLNQGVGNLGGLGQLGINQGGGPVPNGNPFNPFGGNNGGGAGVMNNMNSMGNMGMGFNNFNNNGGRGGHFPGGGSGGNGNGNNRNQRGGNHRNRNI
MAPPIT interaction score [7]: 0.327
MAPPIT interaction score [8]: 1.52

B5: CkIIalpha (protein)
chain: MTLPSAARVYTDVNAHKPDEYWDYENYVVDWGNQDDYQLVRKLGRGKYSEVFEAINITTTEKCVVKILKPVKKKKIKREIKILENLRGGTNIITLLAVVKDPVSRTPALIFEHVNNTDFKQLYQTLTDYEIRYYLFELLKALDYCHSMGIMHRDVKPHNVMIDHENRKLRLIDWGLAEFYHPGQEYNVRVASRYFKGPELLVDYQMYDYSLDMWSLGCMLASMIFRKEPFFHGHDNYDQLVRIAKVLGTEELYAYLDKYNIDLDPRFHDILQRHSRKRWERFVHSDNQHLVSPEALDFLDKLLRYDHVDRLTAREAMAHPYFLPIVNGQMNPNNQQ
MAPPIT interaction score [9]: 0.0158
MAPPIT interaction score [10]: 0.429
MAPPIT interaction score ([11]; MAPPIT configuration: N-C, pair source set: Lit-BM-16): 3.22
MAPPIT interaction score ([11]; MAPPIT configuration: N-N, pair source set: Lit-BM-16): 4.3 (active)
MAPPIT interaction score ([11]; MAPPIT configuration: N-N, pair source set: screen_1): 4.3 (active)
MAPPIT interaction score [12]: 0.257

B6: Lcp2 (protein)
chain: MFKFVMILAVVGVATALAPVSRSDDVHADVLSRSDDVRADGFDSSLHTSNGIEQAASGDAHGNIHGNFGWISPEGEHVEVKYVANENGYQPSGAWIPTPPPIPEAIARAVAWLESHPPAPEHPRHH
MAPPIT interaction score [13]: 0.91

B7: wbl (protein)
chain: MMHILVTLLLVAIHSIPTTWAVTCTGCVDLDELSFEKTVERFPYSVVKFDIAYPYGEKHEAFTAFSKSAHKATKDLLIATVGVKDYGELENKALGDRYKVDDKNFPSIFLFKGNADEYVQLPSHVDVTLDNLKAFVSANTPLYIGRDGCIKEFNEVLKNYANIPDAEQLKLIEKLQAKQEQLTDPEQQQNARAYLIYMRKIHEVGYDFLEEETKRLLRLKAGKVTEAKKEELLRKLNILEVFRVHKVTKTAPEKEEL
MAPPIT interaction score [14]: -0.151
